# Measurements as given in the supplement of paper PMC6555819.
# Key:
# Assay in all cases: PBM binding z-score (relative to random genomic background probes); higher = stronger binding; sequences stand for … in GC…GCGATTGACAGCGTAGAATGAAGG
# [1] = system: RARb homodimer (NR concentration 270 nM)
# Summary of the method: (§1)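 Ligand-free nuclear receptor dimers were applied to custom Agilent 4×180K protein-binding microarrays whose double-stranded probes carried direct-repeat seeds, single-nucleotide variants, half-site ablations and random human genomic background sequences in 34-nt variable regions. Incubation lasted 1 h. Binding z-scores were computed against the random background probes from regression-normalized fluorescence.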
# [2] = system: RARg:RXRa (NR concentration 270 nM, RXRa partner concentration 90 nM)
# Summary of the method: as §1
# [3] = system: RARg homodimer (NR concentration 270 nM)
# Summary of the method: as §1
# [4] = system: RXRa DBDmut IVT, anti-RXR (DBD mutation: RXRa K156A/R161A, NR concentration 90 nM)
# Summary of the method: as §1
# [5] = system: RXRa homodimer (NR concentration 180 nM)
# Summary of the method: as §1
# [6] = system: THRa:RXRa (NR concentration 90 nM, RXRa partner concentration 90 nM)
# Summary of the method: as §1
# [7] = system: THRa homodimer (NR concentration 90 nM)
# Summary of the method: as §1
# [8] = system: VDR homodimer (NR concentration 270 nM)
# Summary of the method: as §1
Sequence,PBM binding z-score [1],PBM binding z-score [2],PBM binding z-score [3],PBM binding z-score [4],PBM binding z-score [5],PBM binding z-score [6],PBM binding z-score [7],PBM binding z-score [8]
GGAACGAGGGCATTCGAGTTGGTAGCATGGCGAT,0.543,0.787,0.965,2.93,0.508,1.87,-0.702,2.2
AGTCAAAGTTCATCTAGGTAACCTAAGATATGCT,4.08,5.61,6.14,4.79,4.87,3.21,0.817,5.75
CGTCCAAGGTCCTAGGAGGTCAGTGAAGACAGAT,2.93,2.53,2.38,0.216,2.14,4.08,0.834,1.06
CAAACTTGGTCACCGGAAGGTCAAAGTCCGCATG,4.11,5.35,4.2,0.79,4.16,3.05,1.24,2.2
TCAATGAGGTTAAAGATCAGGGAACGTGGCGTCG,0.614,2.41,1.32,1.88,4.18,2.42,0.288,0.855
CCTTACGTGTCACTCCAGGTTATAGCATCGGAGT,1.36,0.925,1.27,1.09,0.845,3.43,1.14,1.24
TCGCGTAGGTTAGGGGCATTCAGAATGGCGTCGA,0.811,0.412,0.26,0.518,0.821,0.842,0.102,0.649
